Assay results reported in PubChem BioAssay (NCI).
Compounds without any hit were thinned out: in the full panel of roughly 79,000, 15% have a hit. Cut-off read from the data, not from the text of the source: active = growth inhibition above about 70%; inactive = the rest.

Key:
[1] = NCI Yeast Anticancer Drug Screen. Data for the rad50 strain (AID 155);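 note: 0% = growth of vehicle-only cultures of the same strain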; details: S. cerevisiae rad50 strain growth inhibition; at 50.0 µM; stronger effect = higher value
How it was run: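 Genetically altered yeast (DNA repair pathway); compound treatment; growth inhibition vs vehicle ctrl.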

[2] = NCI Yeast Anticancer Drug Screen. Data for the mec2-1 strain (AID 157); details: S. cerevisiae mec2-1 strain, at 50.0 µM, stronger effect = higher value
How it was run: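 mec2-1 yeast strain, carrying an alteration in DNA damage repair or cell cycle control, was exposed to compounds; growth inhibition was measured relative to vehicle-treated controls.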

[3] = NCI Yeast Anticancer Drug Screen. Data for the sgs1 mgt1 strain (AID 161);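 note: 0% = growth of cultures given vehicle only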; details: S. cerevisiae sgs1 mgt1 strain, at 50.0 µM, stronger effect = higher value
How it was run: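 Compounds are added to genetically altered yeast, and growth is compared with cultures given vehicle alone to give percent inhibition.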

[4] = NCI Yeast Anticancer Drug Screen. Data for the cln2 rad14 strain (AID 165);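 note: 0% = growth equal to vehicle treated cultures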; details: S. cerevisiae cln2 rad14 strain, at 50.0 µM, stronger effect = higher value
How it was run: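 Yeast carrying cln2 and rad14 alterations (cell cycle control and DNA damage repair) were exposed to compounds. Growth inhibition was measured against vehicle-treated controls.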

[5] = NCI Yeast Anticancer Drug Screen. Data for the bub3 strain (AID 167); details: S. cerevisiae bub3 mutant strain, at 50.0 µM, stronger effect = higher value
How it was run: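 Yeast carrying a defined mutation is treated with each compound, and growth is compared with that of vehicle-exposed cells to give inhibition.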

[6] = NCI Yeast Anticancer Drug Screen. Data for the mlh1 rad18 strain (AID 175); details: S. cerevisiae mlh1 rad18 strain growth inhibition; at 50.0 µM; stronger effect = higher value
How it was run: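 Growth inhibition of the yeast strain was measured after compound exposure and expressed relative to vehicle-treated controls. The strain carries defined defects in DNA damage repair.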

Measured: growth inhibition

O=C(CCBr)OCCOc1ccccc1
inactive: [1] 1.55% | [2] -3.6% | [3] 4.2% | [4] -39.8% | [5] 4.95% | [6] 2.7%

NC(=O)c1cc[cH-]c1.[Fe+2].c1cc[cH-]c1
inactive: [1] -10.1% | [2] 9% | [3] -4.75% | [4] -2.05% | [5] 5.35% | [6] 12.9%

CCOC(=O)CCC1CCCCC1
inactive: [1] -1.1% | [2] -8.15% | [3] -19.4% | [4] 0.65% | [5] -3.2% | [6] 8.15%

O=[N+]([O-])CC1(O)CCCCC1
inactive: [1] 25.6% | [2] 9.05% | [3] 11.2% | [4] 7.95% | [5] -0.65% | [6] 0.9%

O=C(O)CC/C(=N\Nc1ccc([N+](=O)[O-])cc1[N+](=O)[O-])c1ccccc1
inactive: [1] 0.7% | [2] 26.4% | [3] 44.3% | [4] -18.4% | [5] 16.2% | [6] 30.3%

CCN(CC)CCCNC(Cc1ccccc1)c1ccc(OC)cc1 (stereo not given)
inactive: [1] -1.85% | [2] -7.45% | [3] -4.05% | [4] 9.05% | [5] -17.6% | [6] -19.8%

Cc1cnc(C)c(C(O)c2ccccc2)n1 (stereo not given)
inactive: [1] -5.9% | [2] -10.3% | [3] -3.7% | [4] -17.9% | [5] -9.3% | [6] -3.65%

CC1=C(C(=O)NNC(=O)c2ccccc2O)CC(C(=O)NNC(=O)c2ccccc2O)=C(C)N1
inactive: [1] 45.5% | [2] 40.5% | [3] 10.5% | [4] 17.2% | [5] 64.2% | [6] 32.4%

CCN(C(=S)Nc1cccc2ccccc12)c1ccccc1
inactive: [1] -4.05% | [2] -11.3% | [3] 11.7% | [4] 2.4% | [5] -3.65% | [6] -7.9%

c1ccc(C2=NOC3C4CCC(C4)C23)cc1 (stereo not given)
inactive: [1] -37.6% | [2] -20.4% | [3] -28.4% | [4] -21% | [5] -8.85% | [6] -20.1%

COC(=O)[C@]1(C)CCC[C@@]2(C)[C@H]1CC=C1C=C(C(C)C)CC[C@@H]12
inactive: [1] 50% | [2] 1.15% | [3] 22.8% | [4] 4.6% | [5] -1.95% | [6] 24.4%

CC(C)(C)C1=CC(=O)CCC1
inactive: [1] -37.6% | [2] -31.2% | [3] -16.4% | [4] -8.1% | [5] -26.9% | [6] 5.65%

OC(c1nc2ccccc2s1)(C(F)(F)F)C(F)(F)F
inactive: [1] -14.2% | [2] -20.1% | [3] -9.5% | [4] 18.4% | [5] -13% | [6] 38.4%

Cc1cc(C)c(/C(O)=C/C(=S)N2CCOCC2)c(C)c1
inactive: [1] 33.5% | [2] 14.1% | [3] 43.1% | [4] -33% | [5] -15.3% | [6] 32.6%

Cc1ccc(N(C(=O)Nc2ccccc2)C2=NCC(C)S2)cc1C (stereo not given)
inactive: [1] -29.5% | [2] -17.9% | [3] -37.4% | [4] 2.5% | [5] 39.3% | [6] -39.6%

Cc1cc2c(cc1C)N1C(Cl)=C3CCCCC3=C(C#N)C1N2 (stereo not given)
inactive: [1] 30.7% | [2] 30.4% | [3] 20.5% | [4] 28.3% | [5] 13.9% | [6] -8.95%

CCCCN(Cc1ccccc1)C(=O)NC(C)(C)C
inactive: [1] 2.15% | [2] 33.9% | [3] 8.1% | [4] 3.45% | [5] 25.8% | [6] 18.6%

O=[N+]1C=CC(=NN=c2ccn([O-])cc2)C=C1
inactive: [1] 33.9% | [2] 15.5% | [3] 8.65% | [4] 14.6% | [5] 8% | [6] 26.9%

CC1OC(O[C@@H]2OC=C(C=O)[C@@]3(O)CC[C@H](C)[C@@H]23)C(O)C(O)C1O (stereo not given in full)
inactive: [1] 16.2% | [2] -10.4% | [3] 9.1% | [4] 7.6% | [5] -6.1% | [6] -39.2%

CCCCCCCCCCCc1cc(=O)c2c(O)cccc2o1
inactive: [1] -5% | [2] -28.6% | [3] 9.55% | [4] -3.9% | [5] 4% | [6] -14.4%

O=C(c1ccccc1)c1ccccc1NCC(O)COc1cccc2ccccc12 (stereo not given)
inactive: [1] -7.5% | [2] -19.9% | [3] -21.9% | [4] -13.8% | [5] 5.55% | [6] -4.2%

COc1cc(C=O)cc(Br)c1O
inactive: [1] 13.3% | [2] -3.55% | [3] 34.1% | [4] -8.45% | [5] -19.7% | [6] 34.4%

COC(=O)c1cccc(C(=O)CC(=O)c2ccccc2)c1
inactive: [1] 18.6% | [2] 12.7% | [3] 8.1% | [4] 12.3% | [5] 11.2% | [6] 11.6%

CCOC(=O)Cn1c2ccccc2c(=O)c2cc(C)c(C)c(C#N)c21
inactive: [1] 13.4% | [2] -12.9% | [3] -11.6% | [4] 9% | [5] 8.5% | [6] 8.1%

O=C1NC(c2ccccc2)(c2ccccc2)C(=O)N1CNc1ccccn1
inactive: [1] -0.4% | [2] -14.8% | [3] -31.8% | [4] 8.95% | [5] -8.3% | [6] 29.6%

CS(=O)(=O)N1CC(CCl)c2ccc(NO)cc21 (stereo not given)
inactive: [1] 43.5% | [2] 27.9% | [3] 24.9% | [4] 17.3% | [5] 0.45% | [6] -32.4%

O=C(NCCCCC(Br)C(=O)O)c1ccccc1 (stereo not given)
inactive: [1] -30% | [2] -5.5% | [3] -33.4% | [4] -53.2% | [5] -1.55% | [6] -34.9%

Cc1n(C)nn[n+]1C
inactive: [1] 2.65% | [2] -8.35% | [3] -2.65% | [4] -24.1% | [5] 7.9% | [6] -16.5%

Nc1cc(S(=O)(=O)O)cc2ccc(S(=O)(=O)O)cc12
inactive: [1] -4.15% | [2] 6.75% | [3] -14.6% | [4] -4.35% | [5] -5.65% | [6] 3.95%

Cc1nc2c(o1)C(=Nc1ccccc1)c1ccccc1C2=Nc1ccccc1
inactive: [1] -7.45% | [2] -23.4% | [3] 1.45% | [4] -13.9% | [5] -20.1% | [6] -9.65%

O=C(/C=C\c1ccccc1)Nc1c(Cl)cc(Cl)cc1Cl
inactive: [1] 0.65% | [2] 10.5% | [3] 9.05% | [4] -8.75% | [5] 39.5% | [6] 23.3%

CC(=O)O/C1=C\CCCCCCCCCC1
inactive: [1] 6.95% | [2] -27.5% | [3] 28.3% | [4] 18.9% | [5] 13.5% | [6] -1.45%

CCCCCCCCNC(=O)/C(=C\c1ccc(/C=C(/NC(=O)c2ccccc2)C(=O)NCCCCCCCC)cc1)NC(=O)c1ccccc1
inactive: [1] -14% | [2] -23.4% | [3] -20.4% | [4] 11.7% | [5] -17.9% | [6] -4%

CN(C)c1nc(Cl)cc2nc(Cl)cn12
inactive: [1] 0.25% | [2] 5.7% | [3] 2.5% | [4] -0.35% | [5] -8.15% | [6] 0.5%

CCC1(C(=O)OC)CCC2C3CCC4CCCCC4(C)C3CCC21C (stereo not given)
inactive: [1] 4.6% | [2] -8.9% | [3] 9.25% | [4] -3.95% | [5] 5.4% | [6] 11.1%

CCC(C)(CC(=O)O)CC(=O)O
inactive: [1] -13.9% | [2] 7.45% | [3] -15.7% | [4] 0.85% | [5] 2.7% | [6] 5.3%

CCCOCOCCC
inactive: [1] -22.5% | [2] 0.05% | [3] -13.2% | [4] -28.4% | [5] 11.7% | [6] -27.5%

NC(N)=NC(N)=Nc1ccc(N=C(N)N=C(N)N)cc1
inactive: [1] 3.55% | [2] -12.7% | [3] -6.2% | [4] -0.75% | [5] 10.2% | [6] -1.3%

N=C1/C(=C/c2ccco2)C(=O)N=C2SC=NN12
inactive: [1] 7.75% | [2] 19.1% | [3] 13.2% | [4] -9.6% | [5] -5.6% | [6] 20.9%

Cc1ccc(Cl)cc1NC(=O)Nc1cc(Cl)c(Cl)cc1C
inactive: [1] 3.55% | [2] 45% | [3] 43.5% | [4] -2.5% | [5] 45.9% | [6] 33.3%
